Data published in PubChem BioAssay AID920 (The Scripps Research Institute Molecular Screening Center, 2007).
Out of some 200,000 compounds screened, about 700 (0.35%) were called active.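 The calls were made as follows: active = inhibition above a set limit, the mean inhibition across all tested compounds plus 3 SD (cut at about 34% in these data); inactive = the rest.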 The list comes from a sample in which actives are over-represented; it also holds similar structures and randomly drawn compounds.

assay: STAT1 signaling inhibitors, primary screen, cell-based, HTS, luciferase reporter (AID 920); details: NIH 3T3 STAT1-luciferase reporter, IFN-gamma, luminescence; at 5.5 µM; stronger effect = higher value;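 also: 0% = IFN-gamma with DMSO and 100% = IFN-gamma with 300 µM nifuroxazide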

Question: With `COc1cccc(-c2nn(-c3ccccc3)cc2/C=C(\C#N)C(=O)NCCCn2ccnc2)c1` as the compound, how does the inhibition read?
Answer: The inhibition was -6.77% (inactive).

Question: For `CC1=C(C)CC(C(=O)NC(C)CCc2ccccc2)C(C(=O)O)C1` (stereo unspecified), which inhibition is on record?
Answer: Its inhibition is -0.81% (inactive).

Question: With `Cc1ccc(N/C(N)=N/c2nc(C(F)(F)F)cc(C(F)(F)F)n2)cc1` as the compound, how does the inhibition read?
Answer: The inhibition was -12.9% (inactive).

Question: For `CCc1cc(CNC(=O)CC2C(=O)NCCN2CC2CCCCC2)on1` (stereo unspecified), which inhibition is on record?
Answer: Its inhibition is 6.89% (inactive).

Question: Which inhibition does the source give for `NC(N)=NCCCc1cn(CC(=O)N2CCNCC2)nn1` here?
Answer: The inhibition was 3.04% (inactive).

Question: With `O=C(COc1ccccc1)Nc1ccc(N2CCN(C(=O)c3cccs3)CC2)cc1` as the compound, how does the inhibition read?
Answer: Its inhibition is -5.48% (inactive).

Question: Which inhibition does the source give for `CCOC(=O)N1CCN(C(=O)CSc2nnc(-c3c[nH]c4ccccc34)n2CCOC)CC1` here?
Answer: The inhibition was 37.2% (active).

Question: With `O=C(Nc1ccccc1N1CCN(C(=O)c2ccccc2)CC1)c1ccc2c(c1)OCO2` as the compound, how does the inhibition read?
Answer: The inhibition was 2.21% (inactive).

Question: For `O=c1cnnc(Nc2ccccc2F)[nH]1`, which inhibition is on record?
Answer: Its inhibition is -3.73% (inactive).

Question: For `Cc1ccc(C2=Nc3c(ccc4ccccc34)C(c3ccncc3)=NN2)cc1`, which inhibition is on record?
Answer: Its inhibition is 66.7% (active).

Question: For `CN(c1ccc2nc3ccccc3c(=O)n2n1)C1CCCCC1`, which inhibition is on record?
Answer: The inhibition was 90.1% (active).

Question: Which inhibition does the source give for `CCCOc1cc(C)c(S(=O)(=O)n2nnc3ccccc32)cc1C` here?
Answer: Its inhibition is -0.4% (inactive).

Question: With `Cc1nc(CN2CCN(C(=O)CCc3nnc(Cc4c[nH]c5ccccc45)o3)CC2)cs1` as the compound, how does the inhibition read?
Answer: Its inhibition is 0.65% (inactive).

Question: Which inhibition does the source give for `CC(C)/C=N/NC(=O)c1cc(Br)ccc1O` here?
Answer: The inhibition was 11.2% (inactive).

Question: Which inhibition does the source give for `CCN(/N=C/c1ccccc1)c1cc(=O)n(C)c(=O)[nH]1` here?
Answer: Its inhibition is 1.47% (inactive).

Question: With `CCOC(=O)C(C)Sc1nc2ccccc2c(=O)n1CC1CCCCC1` (stereo unspecified) as the compound, how does the inhibition read?
Answer: The inhibition was 2.46% (inactive).

Question: Which inhibition does the source give for `CCc1ccc2oc(-c3ccc(N)cc3)nc2c1` here?
Answer: The inhibition was 34.5% (active).

Question: With `CCOc1cc(/C=C(/C#N)c2ccc(Cl)cc2)cc(Cl)c1OCC(=O)O` as the compound, how does the inhibition read?
Answer: Its inhibition is 47.4% (active).

Question: For `COc1ccc(N2CCN(C(=O)c3ccc4c(Cl)c5c(nc4c3)CCCC5)CC2)cc1`, which inhibition is on record?
Answer: Its inhibition is 1.44% (inactive).

Question: For `N/C(=N\OC(=O)Cc1ccccc1[N+](=O)[O-])c1ccc(Br)cc1`, which inhibition is on record?
Answer: The inhibition was 0.32% (inactive).

Question: With `CCCCn1c(O)c(N=NC(=O)Cn2c(C(F)(F)F)nc3ccccc32)c2ccccc21` as the compound, how does the inhibition read?
Answer: Its inhibition is -1.73% (inactive).

Question: Which inhibition does the source give for `Cn1cccc1/C=C1\SC(=S)N(NC(=O)c2ccc(Cl)cc2)C1=O` here?
Answer: The inhibition was -4.58% (inactive).

Question: Which inhibition does the source give for `CC(C)Cn1c(N)c(C(=O)NCc2cccs2)c2nc3ccccc3nc21` here?
Answer: Its inhibition is -2.91% (inactive).

Question: For `O=C(COC(=O)c1ccc(F)cc1)Nc1nc2ccc([N+](=O)[O-])cc2s1`, which inhibition is on record?
Answer: The inhibition was -0.42% (inactive).

Question: For `CCc1ccc2c(c1)C(c1ccc([N+](=O)[O-])cc1)=NNC(c1ccccc1)=N2`, which inhibition is on record?
Answer: Its inhibition is 5.38% (inactive).

Question: Which inhibition does the source give for `CC(=O)c1ccc(-c2nnc(CCC(=O)N(C)Cc3cnc4ccccn34)o2)s1` here?
Answer: The inhibition was 0.17% (inactive).
